Data taken from PubChem BioAssay (NCI).
The panel holds about 83,000 compounds, 20% with a hit somewhere; the sample as a whole holds those more often.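 The endpoint reported here, percent growth, reads 100 for growth as untreated, 0 for no net growth and -100 for all cells dead.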 Activity calls are given as the source filed them. Rule for the calls: active = growth percent below 10; inactive = the rest.

Columns and labels:
Assay in all cases: NCI-60 one-dose screen, 48 h (100 = growth as untreated, 0 = no growth, -100 = all killed)
Conditions in all cases: 10 µM
DU-145 prostate = tested on: DU-145 prostate
K-562 leukemia = tested on: K-562 leukemia
MDA-MB-231 breast = tested on: MDA-MB-231 breast
RXF 393 renal = tested on: RXF 393 renal
SF-268 CNS = tested on: SF-268 CNS
SF-295 CNS = tested on: SF-295 CNS
SF-539 CNS = tested on: SF-539 CNS
UACC-257 melanoma = tested on: UACC-257 melanoma
M14 melanoma = tested on: M14 melanoma

Measured: growth

COc1cc(/C=C/C(=O)c2cc(-c3ccc(F)cc3)ccc2O)cc(OC)c1OC
inactive: DU-145 prostate 91.1% | K-562 leukemia 34.5% | MDA-MB-231 breast 60.7% | RXF 393 renal 104% | SF-268 CNS 85.7% | SF-295 CNS 95.1% | SF-539 CNS 89% | UACC-257 melanoma 68.4% | M14 melanoma 86.2%

Cc1cc(C#Cc2ccccc2)ccc1-n1c(/C=C/c2cc(O)ccc2O)nc2ccccc2c1=O
active: DU-145 prostate 2.27% | K-562 leukemia 7.36% | MDA-MB-231 breast -24.2% | RXF 393 renal -27.9% | SF-268 CNS 5.15% | SF-295 CNS -14.6% | SF-539 CNS -20.9% | M14 melanoma -3.57%
inactive: UACC-257 melanoma 20%

O=C(O)c1cc(C(F)(F)F)cc(C(F)(F)F)c1
inactive: DU-145 prostate 116% | K-562 leukemia 95.2% | MDA-MB-231 breast 104% | RXF 393 renal 105% | SF-268 CNS 106% | SF-295 CNS 102% | SF-539 CNS 105% | UACC-257 melanoma 101% | M14 melanoma 91.1%

COc1ccccc1CNCCCN1C(=O)c2ccc3c4c(ccc(c24)C1=O)C(=O)N(CCCNCCNCCCN)C3=O
inactive: DU-145 prostate 16.3% | K-562 leukemia 10.2% | MDA-MB-231 breast 20.3% | RXF 393 renal 25.2% | SF-295 CNS 51.3% | SF-539 CNS 14.1% | M14 melanoma 46.7%
active: SF-268 CNS 1.02% | UACC-257 melanoma -6.36%

O=C1/C(=C/c2cccs2)CCC/C1=C\c1cccs1
inactive: DU-145 prostate 92.9% | K-562 leukemia 94.8% | RXF 393 renal 91.9% | SF-268 CNS 96.2% | SF-295 CNS 104% | SF-539 CNS 100% | UACC-257 melanoma 96.9% | M14 melanoma 87.5%

Nc1ccc2c(c1)Cc1cc(N)c(Cl)cc1-2
inactive: DU-145 prostate 119% | K-562 leukemia 104% | MDA-MB-231 breast 88.4% | RXF 393 renal 110% | SF-268 CNS 113% | SF-295 CNS 99.1% | SF-539 CNS 95.9% | UACC-257 melanoma 94.5% | M14 melanoma 107%

COc1ccc(/C(=C/c2cc(OC)c(OC)cc2[N+](=O)[O-])C(=O)O)cc1
inactive: DU-145 prostate 124% | K-562 leukemia 94.6% | MDA-MB-231 breast 96.7% | RXF 393 renal 126% | SF-268 CNS 111% | SF-295 CNS 121% | SF-539 CNS 99.6% | UACC-257 melanoma 118% | M14 melanoma 104%

O=C(NNc1nc(N2CCCC2)nc(N2CCCC2)n1)c1ccccc1
inactive: DU-145 prostate 107% | MDA-MB-231 breast 100% | RXF 393 renal 116% | SF-268 CNS 106% | SF-295 CNS 128% | SF-539 CNS 113% | UACC-257 melanoma 96.6% | M14 melanoma 132%

COc1ccc(-c2ccccc2)cc1C(=O)c1ccc(-c2ccccc2)cc1
inactive: DU-145 prostate 94% | K-562 leukemia 20.8% | MDA-MB-231 breast 96.8% | RXF 393 renal 85.7% | SF-268 CNS 88.5% | SF-295 CNS 53.4% | SF-539 CNS 88.4% | UACC-257 melanoma 106% | M14 melanoma 52%

Cc1ccc2nc3[nH]c(=O)[nH]c(=O)c3c(N)c2c1
inactive: DU-145 prostate 77.2% | K-562 leukemia 96.2% | MDA-MB-231 breast 95.8% | RXF 393 renal 77.7% | SF-268 CNS 88.5% | SF-295 CNS 90.9% | SF-539 CNS 92.3% | UACC-257 melanoma 88.9% | M14 melanoma 96%

COc1cc(/C=C/C(=O)c2cc(-c3ccc(C(F)(F)F)cc3)ccc2O)cc(OC)c1OC
inactive: DU-145 prostate 81% | K-562 leukemia 41% | MDA-MB-231 breast 61.3% | RXF 393 renal 61% | SF-268 CNS 76.2% | SF-295 CNS 78.1% | SF-539 CNS 92.3% | UACC-257 melanoma 82.5% | M14 melanoma 81.8%
